In PubChem BioAssay (EPA / NIEHS) one finds outcome and AC50 data, which are given here for 38 compounds.

Some structures have more than one record in an assay (separate samples or runs), and their calls can disagree. The source made the active and inactive calls. The calls were made as follows: active = hit-call score of the fitted dose curve at least 0.9, where 1 is the maximum; inactive = score below 0.9.

As a reminder, the AC50 is the midpoint of the concentration-response curve, whichever way the signal moves.

One assay is described as follows: ATG_ERE_CIS: Attagene CIS-FACTORIAL HepG2 Assay for Estrogen Response Element (ERE) (AID 2282940). Particulars: HepG2 ERE cis-reporter, Attagene RNA transcript; actives raise or lower the signal. In short, it runs like this:
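After a 24 h chemical treatment, RNA from reporter-transfected HepG2 cells is reverse-transcribed, PCR-amplified and fluorescently labelled. Fragments separated by capillary electrophoresis give reporter signal; DMSO serves as negative control.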
Take `CC(=O)C(Cl)C(=O)N(C)C` (configuration not stated): the outcome was inactive.

Turning to `O=C(Cl)c1ccc(Cl)cc1`, the compound was classed as inactive.

For `C=CC(=O)N(C)C`, the compound was classed as inactive.

For `CCOP(=O)(CN(CCO)CCO)OCC`, the compound was called inactive. Still for that read-out and setting: with `C(=NC1CCCCC1)=NC1CCCCC1` the entry was “inactive”. In the case of `ClC1=C(Cl)[C@]2(Cl)[C@H]3[C@H]([C@H]4C=C[C@H]3C4)[C@@]1(Cl)C2(Cl)Cl`, the AC50 is 9.92 µM (active). Take `CC(C)c1ccc(CO)cc1`: the result was inactive. Still for that read-out and setting: the entry for `CCC1(c2ccc(N)cc2)CCC(=O)NC1=O` (configuration not stated) is “inactive”; for `COc1ccccc1OC` it is “inactive”; for `Clc1nc(Cl)nc(Cl)n1` it is “inactive”. Take `CC(C)C1CCC(Cc2ccc(Cl)cc2)C1(O)Cn1cncn1` (configuration not stated): the outcome was inactive. For the compound `Cc1ccc2ccccc2c1C`, the compound was classed as inactive. In the case of `C[C@]12CC[C@H](O)CC1=CC[C@@H]1[C@@H]2CC[C@]2(C)C(=O)CC[C@@H]12`, the AC50 was 0.987 µM (active). In the case of `ClCc1cccnc1`, the call was inactive. On the same count and under the same terms, the entry for `Cc1cc(Cl)ccc1O[C@H](C)C(=O)O` is “inactive”. On the same count and under the same terms, with `COc1ccc(C=O)cc1` the entry was “inactive”. As to `CNC(=O)O/N=C/C(C)(C)S(C)=O` (configuration not stated), the AC50 was 84.1 µM (active). With `COP(=S)(OC)Oc1ccc(S(=O)(=O)N(C)C)cc1`, the compound was classed as inactive. On the same count and under the same terms, with `OCc1ccco1` the entry was “inactive”; with `O=[N+]([O-])c1c(Cl)c(Cl)cc(Cl)c1Cl`, “inactive”; with `Cc1ccc(N)cc1Cl`, “inactive”.

Regarding `NC(=O)O`, the result was inactive. For `O=C(Nc1ccc2[nH]ccc2c1)c1cc2cc(F)ccc2n1Cc1cccc(F)c1`, the call was inactive. The same measure, in the same setting: the entry for `[O-][Cl+2]([O-])O` is “inactive”. Consider `Nc1ccc(-c2ccc(N)c(Cl)c2)cc1Cl`, for which the AC50 is 3.86 µM (active). In the case of `CCC(=O)c1ccccc1`, the compound was classed as inactive. Same read-out and setting: the entry for `CCOP(=S)(OCC)SCCS(=O)(=O)CC` is “inactive”; for `Cl/C=C\C[N+]12CN3CN(CN(C3)C1)C2` it is “inactive”. Same read-out and setting: with `CCOP(OCC)OCC` the entry was “inactive”.

As for `Clc1ccc(C2(Cn3cncn3)CC(Br)CO2)c(Cl)c1` (configuration not stated), the AC50 is 2.54 µM (active).

Turning to `CCCCP(CCCC)CCCC`, the AC50 was 72.5 µM (active). On the same count and under the same terms, the figure for `Nc1ccc(N=Nc2ccc(-c3ccc(N=Nc4c(S(=O)(=O)O)cc5cc(S(=O)(=O)O)c(N=Nc6ccccc6)c(O)c5c4N)cc3)cc2)c(N)c1` is 24.8 µM (active).

Another assay is described as follows: ATG_Ets_CIS: Attagene CIS-FACTORIAL HepG2 Assay for human Erythroblast Transformation Specific (ETS) (AID 2282941). Particulars: HepG2 ETS cis-reporter transcription, actives raise or lower the signal. In short, it runs like this:
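Endogenous transcription factor activity read as reporter mRNA via RT-PCR and capillary electrophoresis, with gain or loss fitted bidirectionally against DMSO. Human HepG2 liver cells, transiently transfected CIS reporter constructs, 24 h exposure.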
As to `COc1cc(-c2ccc(N)c(OC)c2)ccc1N`, the AC50 is 100 µM (active) and the compound was classed as inactive. `CC(=O)C(Cl)C(=O)N(C)C` (configuration not stated): the AC50 is 100 µM (active). `O=C(Cl)c1ccc(Cl)cc1`: the result was inactive.

On to `CC(C)(C)CC(C)(C)c1ccc(O)cc1`, for which the compound was classed as inactive. On to `C=CC(=O)N(C)C`, for which the call was inactive. In the case of `CCOP(=O)(CN(CCO)CCO)OCC`, the compound was called inactive. Consider `C(=NC1CCCCC1)=NC1CCCCC1`, for which the call was inactive. Still for that read-out and setting: with `ClC1=C(Cl)[C@]2(Cl)[C@H]3[C@H]([C@H]4C=C[C@H]3C4)[C@@]1(Cl)C2(Cl)Cl` the entry was “inactive”. Take `CC(C)c1ccc(CO)cc1`: the compound was called inactive. For the compound `CCC1(c2ccc(N)cc2)CCC(=O)NC1=O` (configuration not stated), the outcome was inactive. Regarding `COc1ccccc1OC`, the result was inactive. On to `Clc1nc(Cl)nc(Cl)n1`, for which the compound was classed as inactive. Still for that read-out and setting: the entry for `CC(C)C1CCC(Cc2ccc(Cl)cc2)C1(O)Cn1cncn1` (configuration not stated) is “inactive”; for `Cc1ccc2ccccc2c1C` it is “inactive”; for `C[C@]12CC[C@H](O)CC1=CC[C@@H]1[C@@H]2CC[C@]2(C)C(=O)CC[C@@H]12` it is “inactive”.

As for `ClCc1cccnc1`, the AC50 was 81.3 µM (active). As for `C[C@]12CCC(=O)C[C@@H]1CC[C@@H]1[C@@H]2CC[C@]2(C)[C@@H](O)CC[C@@H]12`, the compound was called inactive. The same measure, in the same setting: the entry for `Oc1cccc2cccnc12` is “inactive”; for `Cc1cc(Cl)ccc1O[C@H](C)C(=O)O` it is “inactive”. Take `COc1ccc(C=O)cc1`: the compound was called inactive. On to `CNC(=O)O/N=C/C(C)(C)S(C)=O` (configuration not stated), for which the outcome was inactive. Same read-out and setting: the entry for `COP(=S)(OC)Oc1ccc(S(=O)(=O)N(C)C)cc1` is “inactive”; for `OCc1ccco1` it is “inactive”; for `O=[N+]([O-])c1c(Cl)c(Cl)cc(Cl)c1Cl` it is “inactive”. With `Cc1ccc(N)cc1Cl`, the call was inactive. As to `NC(=O)O`, the compound was classed as inactive. Still for that read-out and setting: the entry for `O=C(O)C(F)(F)C(F)(F)C(F)(F)C(F)(F)C(F)(F)C(F)(F)C(F)(F)C(F)(F)C(F)(F)C(F)(F)F` is “inactive”. As to `O=C(Nc1ccc2[nH]ccc2c1)c1cc2cc(F)ccc2n1Cc1cccc(F)c1`, the compound was classed as inactive. The same measure, in the same setting: the entry for `[O-][Cl+2]([O-])O` is “inactive”; for `Nc1ccc(-c2ccc(N)c(Cl)c2)cc1Cl` it is “inactive”. Still for that read-out and setting: the entry for `CCC(=O)c1ccccc1` is “inactive”; for `CCOP(=S)(OCC)SCCS(=O)(=O)CC` it is “inactive”; for `Cl/C=C\C[N+]12CN3CN(CN(C3)C1)C2` it is “inactive”.

As to `O=C1C2(Cl)C3(Cl)C4(Cl)C(Cl)(Cl)C5(Cl)C3(Cl)C1(Cl)C5(Cl)C24Cl` (configuration not stated), the AC50 is 20.3 µM (active) and the compound was called inactive. Take `CCOP(OCC)OCC`: the outcome was inactive. In the case of `Clc1ccc(C2(Cn3cncn3)CC(Br)CO2)c(Cl)c1` (configuration not stated), the outcome was inactive. With `CCCCP(CCCC)CCCC`, the outcome was inactive. Consider `Nc1ccc(N=Nc2ccc(-c3ccc(N=Nc4c(S(=O)(=O)O)cc5cc(S(=O)(=O)O)c(N=Nc6ccccc6)c(O)c5c4N)cc3)cc2)c(N)c1`, for which the call was inactive.
